The panel holds about 83,000 compounds, 20% with a hit somewhere; the sample as a whole holds those more often.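 48-hour exposure, single concentration, 96-well plates; percent growth endpoint where 0 means no net growth. Active: below 10.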 Unmarked numbers belong to inactive results. Calls of active or inactive are those of the source.

The test system of the assay is MDA-MB-435 melanoma. Put plainly: NCI-60 one-dose screen, 48 h (100 = growth as untreated, 0 = no growth, -100 = all killed). Conditions: 10 µM unless noted.
On to `CN1CCN(Cc2ccc(NC(=O)c3cncc(C#Cc4cnc5ccc(OCC6(C)COC6)nn45)c3)cc2C(F)(F)F)CC1`, for which the growth was -90.9% (active).
Regarding `CC(=O)c1cc(C(=O)c2ccc(Br)cc2)n2cc(C)cc(C)c12`, the growth is 97.7%.
Turning to `COC(=O)C[Se]C(=O)Cc1c(C)n(C(=O)c2ccc(Cl)cc2)c2ccc(OC)cc12`, the growth was 39.6%.
As to `N#Cc1cccc(CN2CCC3=C(C2)C(=O)N(Cc2ccc(Cl)cc2)C2=NCCCN23)c1`, the growth is 20.3%.
`C=CCn1c(SCC(=O)Nc2ccc(C(=O)/C=C/c3ccc(C)cc3)cc2)nnc1-c1c[nH]c2ccccc12`: the growth is 96.7%.
As to `CCCn1cnc2c(c1=N)C(c1ccc(OC)cc1)c1sc3c(CC)cccc3c1O2` (stereo not drawn), the growth was -44.5% (active).
Then `Cc1ccc(-c2cc3nc(C(Cl)Cl)nc(C)n3n2)cc1`, with 110%; and `CCOC(=O)C(=O)CC(=O)N1C(=S)NC(=O)C1CC(C)C` (stereo not drawn), with 99.9%; and `COc1ccc(-c2nc(C(Cl)Cl)nc3cc(-c4ccccc4)nn23)cc1`, with -30.3% (active).
The figure for `CNC(=O)c1cc(-c2ccc(NS(=O)(=O)c3ccc(C)cc3)cc2)nc2cccnc12` is 109%; for `NC(N)=Nc1ccc(Oc2cccc(Nc3ccc(Cl)c(C(F)(F)F)c3)c2)cn1` it is -86.2% (active); for `CCN1CCN(Cc2ccc(C(=O)Nc3ccc(C)c(Oc4ccc(-c5[nH]nc6ncnc(N)c56)cc4)c3)cc2C(F)(F)F)CC1` it is 82%.
For `COc1ccc(NC(=O)Nc2ccc3c(ccn3C(=O)c3cccc(F)c3)c2)cc1`, the growth is 74.9%.
On to `CCn1c(SCC(=O)Nc2cccc(C(=O)/C=C/c3ccccc3Cl)c2)nc2ccccc2c1=O`, for which the growth was 98.6%.
On to `COc1ccc(-c2nn(-c3ccc(S(C)(=O)=O)cc3)cc2/C=N/O)cc1`, for which the growth was 109%.
With `NC(N)=Nc1ccc(Oc2ccc(Nc3ccc(Cl)c(C(F)(F)F)c3)cc2)cc1`, the growth is 40.3%.
For `COc1ccc(NC(=O)CSc2nnc(-c3ccc4nc(-c5ccc(OC)c(OC)c5)[nH]c4c3)o2)cc1OC`, the growth was 102%.
Then `Cc1ccc(-n2c(/C=C3\C(=O)Nc4ccccc43)ccc2CO)cc1`, with -10.3% (active).
Take `O=C(NNc1nc2cc(F)ccc2n2c(CO)ccc12)c1cnccn1`: the growth is 27.3%.
On to `Nc1ccccc1NC(=O)c1ccc(NC(=O)C/C=C/c2cccnc2)cn1`, for which the growth is 19%.
Then `Cn1ccnc1C(=O)/C=C/c1ccc(CNC(=O)c2c(F)c(F)c(F)c(F)c2F)cc1`, with 64.7%; and `C#C[C@]1(O)CC[C@H]2[C@@H]3CC=C4c5sc(-c6cccc(O)c6)nc5CC[C@]4(C)[C@H]3CC[C@@]21C`, with -51.4% (active); and `COc1cc2c(cc1OC)C(Sc1ccc(F)cc1)c1c(nc(N)c(C#N)c1N)O2` (stereo not drawn), with -52.9% (active).
Regarding `N#Cc1cn(Cc2ccc(Cl)cc2Cl)c(C(=O)c2ccc(Br)cc2)c1N`, the growth was 95.6%.
Turning to `O=C(O)c1ccc(-n2cc(CNc3cc(F)c(F)c(F)c3)c(-c3cccc(F)c3)n2)cc1`, the growth is 99.8%.
As to `CCc1cccc(NC(=O)CNc2cc(S(=O)(=O)N(C)C)cc(C)c2C)c1`, the growth is 92.4%.
As for `COc1ccc2c(c1)c(-c1cc(N)n3nc(-c4cn(C)c5ccc(OC)cc45)cc3n1)cn2C`, the growth is 112%.
Consider `C=C(C=O)[C@@H]1CC[C@]2(COC(C)=O)CC[C@]3(C)C(CC[C@@H]4[C@@]5(C)CC[C@H](OC(C)=O)C(C)(C)[C@@H]5CC[C@]43C)[C@@H]12` (stereo partly drawn), for which the growth was -13.6% (active).
The figure for `COc1ccc(-c2nc3ccc(-c4nnc(SCC(=O)Nc5ccc(C(=O)/C=C/c6ccc(Cl)cc6)cc5)o4)cc3[nH]2)cc1` is 99.3%.
Turning to `COc1ccc(/C=C(\C#N)C(=O)N2c3ccccc3Sc3ccc(SC)cc32)cc1F`, the growth was 97.9%.
Take `O=C(CNc1nc(-c2cccc([N+](=O)[O-])c2)cs1)Nc1cccc(Cl)c1`: the growth is 105%.
For the compound `CC1(C)CC[C@]23CC[C@]4(C)[C@H](CC[C@@H]5[C@@]6(C)CCCN(CO)C(C)(C)[C@@H]6CC[C@]54C)[C@H]2[C@H]1OC3`, the growth is 88.7%.
In the case of `C=C(C=O)[C@@H]1CC[C@]2(C)[C@H](CC=C3[C@H]4[C@@H](C)[C@H](C)CC[C@]4(C(=O)OC)CC[C@]32C)[C@@]1(C)CCC#N`, the growth is -7.24% (active).
As for `CN(C)C(=O)c1cc(-c2ccc3ncnc(NCc4ccccc4)c3c2)cnc1N`, the growth is 99.2%.
With `O=S(=O)(NCCCNc1nccc(-c2[nH]c(-c3ccccc3)nc2-c2ccc(Cl)c(O)c2)n1)c1cccc2ccccc12`, the growth is 16.6%.
The figure for `Nc1ccccc1NC(=O)c1ccc(NC(=O)C/C=C/c2cccnc2)cc1` is 26.3%; for `COc1cc(-c2nc(SCCC(C)C)nc(NNC(=O)c3ccncc3)c2C#N)cc(OC)c1OC` it is 90.1%; for `O=C(NNc1nc2cc(F)c(F)cc2n2cccc12)c1cnccn1` it is 37.1%.

Values taken from PubChem BioAssay (NCI).
